High-throughput results: PubChem, several laboratories
Rows were chosen to be rich in hits. Some 3.1% of all compounds tested hit in one or more screens of this group.
TWEAK-Fn14 inh: inhibitors of TWEAK-Fn14 signaling, primary screen, luciferase reporter cells, uHTS; TWEAK-stimulated Fn14 reporter cells, luciferase luminescence, 8 h; inhibition, % at 10 µM; 2% of 360,000 active; in the data active = inhibition above about 50%
EWS-Fli inh: EWS/Fli-driven NR0B1 reporter inhibitors, primary screen, A673 cells, NR0B1 luciferase, luminescence, MLPCN library | viability-normalised | inhibition, % at 12.6 µM | 0.67% of 350,000 active;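 active = mean inhibition of at least 50% after viability correction, with every replicate also passing that limit; inconclusive = mean reaches 50% but only one of two replicates passes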;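 also: firefly luciferase signal divided by Alamar Blue viability fluorescence both relative to DMSO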
LMP1 NFkB inh: EBV LMP1-driven NF-kappaB luciferase reporter inhibitors, primary screen, cell-based, luminescence, single point. LMP1-induced NF-kappaB luciferase reporter cells. inhibition, % at 12.5 µM. 0.69% of 350,000 active. AID 504558, 2011; in the data active = inhibition above about 41%; inconclusive = no clear call, values can overlap the other calls;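 also: 0% = neutral control wells and 100% = reference inhibitor control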
TROY NFkB inh: inhibitors of TROY-driven NF-kB signaling, primary screen, Q293 LMP1-TROYcd cells, NF-kB luciferase, uHTS | 0.98% of 360,000 active | Q293 LMP1-TROYcd NF-kB luciferase reporter, 4 h | inhibition, % at 10 µM;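 active = compounds whose plate-normalised and pattern-corrected inhibition of the luciferase reporter signal at the single screening dose is 50% or more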
PAX8 reporter: inhibitors of PAX8-driven TPO luciferase reporter, primary screen, RMG-I cells, single concentration; inhibition, % at 12.6 µM; AID 652154, 2013; SteadyGlo, 24 h; 1.2% of 360,000 active;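 active = mean replicate inhibition at least 60% with every replicate also reaching 60%; inconclusive = only one of the two criteria is met; inactive = mean below 60% and not all replicates reaching 60%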;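 also: luciferase light reporting Pax8 driven TPO promoter activity; plate controls were median of neutral control wells for no effect and mitoxantrone controls for full effect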
LGR2 inh: inhibitors of bursicon-induced LGR2 CRE-luciferase signal, primary screen, cell-based, HEK293, CRE-luciferase reporter, bursicon stimulation | inhibition, % at 9.99 µM | bursicon-stimulated, 4 h | 0.35% of 380,000 active | AID 720647, 2013;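 active = drop in luminescence signal, shown as inhibition above about 50% in the replicate tests, limit read from the data, passing the limit was not always enough; inconclusive = probably only some replicates passing the limit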;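 also: agonist challenge used bursicon conditioned medium at about half maximal strength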
* hit, by the source's call; ? = inconclusive; . = no result shown; ! = a repeat was not active.

SMILES | TWEAK-Fn14 inh | EWS-Fli inh | LMP1 NFkB inh | TROY NFkB inh | PAX8 reporter | LGR2 inh
CC[N+]1(C)CCC(O)(/C=C/c2ccccc2)C(C(=O)/C=C/c2ccccc2)C1 (stereo not drawn) | 65* | 8 | -3 | 12 | 67* | 24
COc1ccc2c3c([nH]c2c1)[C@H](CO)N(C(C)=O)CC31CN(C(=O)Nc2c(C)noc2C)C1 | . | 5 | . | . | . | -9
CN1C(=O)c2cc(NC(=O)Nc3ccc(Cl)cc3)ccc2OC[C@H]2O[C@H](CC(=O)O)CC[C@H]21 | . | -11 | . | . | 4 | 4
COc1ccc(COC(=O)C2=C(C)NC(=O)NC2c2ccc(F)cc2)cc1 (stereo not drawn) | 53* | -3 | 2 | 33 | 19 | 21
COc1ccc(C(=O)NCc2cc(C)nc3ccccc23)cc1 | -1 | 53* | 9 | 6 | 37 | 38
CNC(=O)c1ccc(-c2cc3onc(-c4ccccc4)c3c(=O)n2C)cc1 | 5 | -133 | -4 | -31 | -108 | -30
O=C(CCS(=O)(=O)c1ccccc1)Nc1ccccn1 | 12 | 0 | 3 | 1 | -22 | -17
O=C(Cc1ccncc1)N1C[C@@H]2N[C@H](C1)C2c1ccc(-c2ccncc2)cc1 (stereo partly drawn) | . | 19 | . | . | -3 | -6
Cc1ccc(C(=O)Nc2nnc(-c3ccc(C(C)(C)C)cc3)s2)cc1 | -23 | . | 57* | -37 | . | .
COc1cccc(Nc2nc(N)nc(CCl)n2)c1 | -4 | 59* | -20 | -14 | 97* | -40
O=C(CCCc1nc(-c2ccccc2Cl)no1)NC1CCCC1 | 92* | . | 23 | 52* | 21 | -14
C[C@H](CO)N1C[C@H](C)[C@H](CN(C)C(=O)C2CCCCC2)Oc2cc(C3=CCCCC3)ccc2S1(=O)=O | . | -9 | . | . | . | -7
Cc1cc([N+](=O)[O-])ccc1NC(=O)CSc1nnc(C)n1C | 58* | -2 | -6 | -22 | 7 | 3
Cc1ccc(Cn2ncc3c(N4CCN(Cc5ccc(Cl)cc5)CC4)ncnc32)cc1 | 56* | . | 6 | 26 | . | .
O=C(C[C@H]1C[C@H]2c3cc(NS(=O)(=O)c4ccc(F)cc4)ccc3O[C@H]2[C@H](CO)O1)NC1CCCCC1 | . | 13 | . | . | 30 | -5
Cc1nn(CCC#N)c2nc(-c3ccccc3)cc(C(F)(F)F)c12 | 25 | . | -5 | 52* | -8 | .
CCc1c(C)nc2cc(-c3ccc(OC)c(OC)c3)nn2c1NCC1CC1 | 12 | . | 80* | 9 | . | .
S=C(NCCC(c1ccccc1)c1ccccc1)Nc1ccc(Cl)cc1 | 62* | . | 1 | 45 | . | -7
O=C(Nc1ccccn1)c1csc2c1CCCC2 | -22 | -107 | -44 | -52 | -146 | -86
CO[C@H]1CN(C)C(=O)c2cc(NC(=O)c3cccc(F)c3)ccc2OC[C@H](C)N(C(C)=O)C[C@@H]1C | . | -5 | . | . | . | 5
C[C@H](CO)N1C[C@H](C)[C@@H](CN(C)C(=O)CN(C)C)Oc2cc(C#Cc3ccc(F)cc3)ccc2S1(=O)=O | . | 5 | . | . | . | 4
C[C@@H]1CN([C@@H](C)CO)C(=O)c2cccc(NC(=O)Nc3ccc(F)cc3)c2O[C@H]1CN(C)Cc1ccc(C(=O)Nc2ccccc2N)cc1 | . | 13 | . | . | 13 | 12
COc1ccc(S(=O)(=O)N(C)C[C@H]2Oc3ccc(NC(=O)Cn4cnnn4)cc3C(=O)N([C@@H](C)CO)C[C@@H]2C)cc1 | . | -3 | . | . | . | 3
Cn1nnnc1Sc1ncnc2scc(-c3cccc(F)c3)c12 | 64* | 29 | 24 | 43 | 105* | 83*
[O-]/C(=C(\C(=S)Nc1cccc2ccccc12)[n+]1ccccc1)c1ccc(OC(F)F)cc1 | 43 | 4 | -11 | 82* | 10 | -16
SMILES | TWEAK-Fn14 inh | EWS-Fli inh | LMP1 NFkB inh | TROY NFkB inh | PAX8 reporter | LGR2 inh
C[C@H](CO)N1C[C@H](C)[C@H](CN(C)S(=O)(=O)c2ccccc2)Oc2c(NC(=O)C3CCCCC3)cccc2C1=O | . | -5 | . | . | 3 | -6
O=C(Nc1ccc(-c2nc3ccccc3o2)cc1)c1cc(-n2cnnc2)ccc1Cl | 76* | . | -28 | 36 | . | .
COc1ccc2[nH]c3c(N4CCN(Cc5ccc6c(c5)OCO6)CC4)ncnc3c2c1 | 38 | . | 20 | 51* | . | .
CC(C)(C)c1ccc(-c2nc3cc(N)ccc3o2)cc1 | 69* | 6 | -24 | 64* | 0 | .
COc1cc2sc3ccc(-c4ccc(N(C)C)nc4)cc3c(=O)c2cc1OC | . | -107 | . | . | -92 | -48
CCOC(=O)NCc1ccccc1 | 7 | . | 84* | -8 | . | .
Cc1ccc(/C=N/NC(=O)c2ccccn2)o1 | -15 | -49 | -10 | -69 | 120* | -35
Cc1cccc(/C=C2/Sc3ccc(C(=O)NCCN4CCCC4)cc3NC2=O)c1 | -10 | . | -6 | -3 | 11 | -61
O=C1NC(=O)/C(=C/c2ccccc2OCc2ccccc2)S1 | -13 | 1 | 5 | 55* | -10 | -3
COc1cc(OC)c2c(=O)cc(-c3ccccc3)oc2c1 | -72 | -100 | -24 | -96 | . | -69
O=C(COC(=O)c1ccccn1)c1ccc([N+](=O)[O-])cc1 | 67* | 8 | 2 | -47 | -4 | 6
C[C@H](CO)N1C[C@H](C)[C@H](CN(C)Cc2ccccc2)Oc2ncc(-c3cccnc3)cc2C1=O | . | -9 | . | . | . | -18
O=S(=O)(c1ccccc1)N1[C@@H]2CNC[C@H]1C2c1ccc(-c2cccc(F)c2)cc1 (stereo partly drawn) | . | -6 | . | . | 6 | 4
CCN1CCN(c2oc(/C=C/c3ccccc3)nc2C#N)CC1 | 21 | -5 | 5 | 53* | -14 | -9
CCOc1ccc(C(=O)NCc2ccccc2)cc1Br | -14 | -11 | -4 | -3 | 79* | 22
CCC(=O)N1C[C@H](C)[C@@H](OC)CN(C)C(=O)c2cc(NC(=O)c3ccc(F)cc3)ccc2OC[C@@H]1C | . | -4 | . | . | 12 | -4
Nc1c(N(CCC2=CCCCC2)C(=O)COc2ccc(F)cc2Cl)c(=O)[nH]c(=O)n1Cc1ccccc1 | 42 | 58* | 6 | 10 | 9 | -8
COc1ccc(-n2c(=S)[nH]c3cc(C(=O)Nc4ccc(C)c(F)c4)ccc3c2=O)c(OC)c1 | 54* | 11 | -4 | 30 | 1 | 16
CCCNC(=O)N1CC2(C1)CN(C(=O)COC)[C@H](CO)c1[nH]c3cc(OC)ccc3c12 | . | 0 | . | . | 61* | -1
CC(C)(C)NC(=O)CN(C(=O)C1CSC(=O)C1)c1ccc2c(c1)OCCO2 (stereo not drawn) | 61* | . | 1 | 54* | . | .
